Screening data: PubChem, National Center for Advancing Translational Sciences (NCATS)
Cruzain Triton – blocks cruzain activity in presence of Triton detergent; P25779; purified cruzain, Z-FR-AMC fluorescence, 0.01% Triton; Potency, µM, actives largely listed as inhibitors; hit rate 0.43% among 200,000; AID 1478; also: nearly all actives have a fitted effect of over 40% in size
Target sequence (P25779 123-467 limits assumed): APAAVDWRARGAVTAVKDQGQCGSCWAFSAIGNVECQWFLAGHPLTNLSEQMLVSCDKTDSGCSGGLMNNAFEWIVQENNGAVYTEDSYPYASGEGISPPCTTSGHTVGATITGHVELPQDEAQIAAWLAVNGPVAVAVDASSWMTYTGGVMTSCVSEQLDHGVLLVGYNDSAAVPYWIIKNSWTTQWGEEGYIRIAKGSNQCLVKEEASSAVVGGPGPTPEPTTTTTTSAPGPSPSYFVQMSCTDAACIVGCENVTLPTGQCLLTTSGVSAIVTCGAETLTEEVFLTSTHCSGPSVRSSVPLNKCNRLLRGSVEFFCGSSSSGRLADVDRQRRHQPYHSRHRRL
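In this qHTS format, compounds are incubated with 1.5 nM cruzain for 15 min at room temperature before 2 uM Z-FR-AMC is added. Release of AMC is followed at 360/450 nm, and progress is taken as the 60 s fluorescence difference.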
Cruzain noTriton – cruzain (T. cruzi) inhibition without detergent; AID 1476; P25779; Potency, µM, hits mostly inhibitors; purified cruzain, Z-FR-AMC fluorescence, no detergent; hit rate 2.3% among 200,000; also: nearly all actives have a fitted effect of over 40% in size
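Purified cruzain at 1.5 nM, pre-incubated 15 min with compound at room temperature in 100 mM sodium acetate pH 5.5, 5 mM DTT, 0.00005% Triton X-100. Reaction started with 2 uM Z-FR-AMC; AMC fluorescence increase over 60 s gives rate.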
Each line names hits and unclear results; the compound was inactive in the other large screens. Shown are actives, neighbours in structure and some others; about 2.4% of the full set was active somewhere. Calls follow the shape of the dose curve; as a rule, active = well fitted curve in the direction sought with a large enough effect; inconclusive = small, poorly fitted or top-dose-only effect, or another doubt; inactive = no such curve, though single readings can be large; an effect the other way counts as inactive or inconclusive.

O=C1c2ccccc2C(=O)N1OS(=O)(=O)c1ccccc1	Cruzain Triton inconclusive, Cruzain noTriton 7.94µM
CC(NC(=O)c1ccc(F)cc1)c1nc2ccccc2n1Cc1ccccc1F (stereo not drawn)	none
COc1cccc(Nc2nc(-c3ccc4c(c3)OCCO4)cs2)c1	Cruzain noTriton 25µM
CCCCc1ccc(N=N/C(C(=O)Nc2ccc(NC(C)=O)cc2OC)=C(/C)O)cc1	Cruzain Triton 10µM
COc1cccc(Nc2nc(-c3sc(NC(=O)c4ccco4)nc3C)cs2)c1	Cruzain noTriton inconclusive
Cc1cccc(-c2nc3c(cnn3-c3ccccc3)c(=O)n2-c2cccc(Cl)c2)c1	none
O=C1C2=C(Nc3ccccc3SC2c2ccccc2C(F)(F)F)c2ccccc21 (stereo not drawn)	Cruzain noTriton inconclusive
O=C(CCc1ccccc1)NCc1ccccn1	none
O=C1OCCN1C(=O)[C@H]1[C@H](c2ccc([N+](=O)[O-])cc2)C(c2cccc(Cl)c2)=NN1c1ccccc1	Cruzain noTriton 11.2µM
CCc1nn2c(=O)cc(COC(=O)c3ccc(NC(=O)c4cccs4)cc3)nc2s1	none
COc1cccc(/C=c2\s/c(=C/C(=O)c3ccc(C)cc3)[nH]c2=O)c1OC	none
CCC(C(=O)NC1CCCC1)N(C(=O)Cn1nnc(-c2ccc(C)o2)n1)c1cnc2ccccc2c1 (stereo not drawn)	Cruzain noTriton inconclusive
COc1ccc(Cn2c(CCC(=O)Nc3cc(OC)c(OC)c(OC)c3)nc3cccnc32)cc1	Cruzain noTriton inconclusive
O=C(CSc1nc(-c2ccccc2)nc2c1Cc1ccccc1O2)N1CCCCC1	none
Cc1[nH]n(-c2ncc(-c3ccc(Cl)cc3)s2)c(=O)c1C(c1ccc(Cl)cc1)C(C#N)C#N (stereo not drawn)	Cruzain Triton inconclusive, Cruzain noTriton 3.2µM
O=C(NCCN1C(=O)S/C(=C\c2ccc(Cl)c(Cl)c2)C1=O)c1ccc2c(c1)C(=O)N(Cc1ccncc1)C2=O	Cruzain noTriton 12.6µM
O=C(NNC(=O)c1cc2cc3ccccc3nc2s1)c1cccc(C(F)(F)F)c1	Cruzain noTriton 25.1µM
COc1ccc(/C=N/NC(=O)c2cccc(Br)c2)cc1Cn1cc(Cl)cn1	Cruzain noTriton inconclusive
CCc1ccc(S(=O)(=O)c2nnn(-c3ccc(F)cc3)c2N)cc1	none
NC(=S)N/N=C/c1ccccc1OCCSc1ccc(Cl)cc1	Cruzain Triton 1.41µM, Cruzain noTriton 1µM
Clc1ccc(-c2nnc3sc(-c4ccc(Br)o4)nn23)c(Cl)c1	Cruzain noTriton 20µM
O=C(CN1C(=O)NC2(CCc3ccccc3C2)C1=O)Nc1ccc(Cl)cc1F (stereo not drawn)	none
CCOC(=O)CNCCC(=O)c1ccc(Br)cc1	Cruzain Triton 25.1µM, Cruzain noTriton 10µM
Cc1ccc(CSc2ncc(Cl)c(C(=O)Oc3ccc(F)cc3)n2)cc1	none
COC(=O)c1ccc(Sc2ccc(C)cc2)c(N)c1	none
COc1ccccc1NS(=O)(=O)c1cc(NC(=S)NCCN2CCOCC2)ccc1N1CCOCC1	Cruzain noTriton inconclusive
CCNC(=O)c1cnc2sc(N3CCC(C)CC3)nn2c1=O	none
O=C(NNS(=O)(=O)c1ccccc1)c1cc2cc3ccccc3nc2s1	none
CC(=O)NCCC(=O)Nc1sc2c(c1-c1nc3ccccc3[nH]1)CCCC2	none
CCC1CCc2c(sc(NC(=O)C3c4ccccc4Oc4ccccc43)c2C#N)C1 (stereo not drawn)	Cruzain noTriton 7.94µM
COC(=O)c1ccccc1NC(=O)NCc1ccc2c(c1)CCN2C(=O)c1ccccc1	none
CCCCC/C=C\C/C=C\C/C=C\CCCCC(=O)NCCc1ccc(O)c(O)c1	none
O=C(Nc1cccc(-c2nc3ccccc3[nH]2)c1)c1c(F)cccc1F	Cruzain noTriton inconclusive
Cc1ccc(NC(=O)C(C)OC(=O)c2ccc(NS(=O)(=O)c3ccc(F)c(F)c3)cc2)cc1 (stereo not drawn)	none
Cc1ccc(-c2csc(NC(=O)CCNC(=O)c3ccccc3Cl)n2)cc1	none
CCc1ccccc1NC(=O)C(=O)NCCCN1CCOCC1	none
c1ccc(-c2csc(Nc3ccc4c(c3)OCCO4)n2)cc1	Cruzain noTriton inconclusive
CCOc1ccc(NC(=O)Cn2cnc3c(oc4ccccc43)c2=O)cc1	Cruzain noTriton inconclusive
CC(=O)N/N=C/c1cc(C)n(-c2ccc(Br)cc2)c1C	none
N[C@H](C(=O)O)c1ccc(C(=O)O)cc1	none
CN1CCN(S(=O)(=O)c2cccc(C(=O)Nc3sc4c(c3-c3nc5ccccc5[nH]3)CCCC4)c2)CC1	Cruzain noTriton 15.8µM
O=C(Nc1cccc(Cl)c1)c1c(O)c2c(n(Cc3ccccc3)c1=O)CCCC2	Cruzain noTriton 16µM
COc1ccc(NS(=O)(=O)c2cnc(N)nc2)cc1Cl	none
Cc1nc(N)sc1-c1csc(NCc2ccccc2)n1	Cruzain noTriton 32µM
CCn1cc(CNC(=O)c2cc(-c3ccc(C)cc3)nc3ccc(Br)cc23)c(C)n1	Cruzain noTriton inconclusive
Cc1ccc(C(=O)c2oc3ccccc3c2NC(=O)c2cc(-c3ccccc3O)n[nH]2)cc1	Cruzain noTriton inconclusive
Cc1cc(C)cc(NC(=O)CSc2oc(-c3cccs3)nc2S(=O)(=O)c2ccc(Br)cc2)c1	none
CC1=CC(=O)CC(C)(C)[C@]1(O)/C=C\C(C)=C\C(=O)O	none
Cc1cc(-c2nnc3sc(-c4ccc(Cl)cc4Cl)nn23)n[nH]1	none
COc1ccc(-c2cc(=O)c3c(O)cc(O[C@H]4OC(COC5OC(C)C(O)C(O)[C@H]5O)C(O)C(O)C4O)cc3o2)cc1O (stereo partly drawn)	none
Cc1cc(C)cc(Nc2nc(-c3ccc(S(=O)(=O)N4CCCC4)cc3)cs2)c1	Cruzain noTriton 15.8µM
Cc1cc(C)c(-c2csc(NC(=O)COC(=O)c3ccc4c(c3)OCO4)n2)c(C)c1	Cruzain noTriton inconclusive
COc1cccc(-c2nc(N3CCN(Cc4ccccc4)CC3)c3ccccc3n2)c1O	none
O=C(Nc1ccc(Oc2ccccc2)cc1)c1ccc(F)c(S(=O)(=O)N2CCN(c3cccc(Cl)c3)CC2)c1	Cruzain noTriton 4µM
COC(=O)[C@@]1(Cc2ccccc2)[C@H]2c3cc(C(=O)N4CCCC4)n(Cc4ccc(O)c(OC)c4)c3C[C@H]2CN1C(=O)c1ccccc1	Cruzain noTriton inconclusive
Nc1c(Cl)cc(Cl)cc1Cl	none
COc1ccc2c(-c3cc4ccc(OCc5ccc(F)cc5)cc4oc3=O)cc(=O)oc2c1	Cruzain noTriton 10µM
Oc1c(C=C2N=c3ccccc3=N2)sc(=S)n1C1CCCC1	Cruzain noTriton 20µM
Brc1ccc(/C=C/C=N/Nc2nc3ccccc3s2)cc1	Cruzain noTriton 3.98µM
O=C(Nc1nc(-c2ccc(S(=O)(=O)N3CCCCCC3)cc2)cs1)c1ccccc1	Cruzain noTriton 10µM
COC(=O)c1c(NC(=O)CN2C(=O)NC3(CCc4ccccc4C3)C2=O)sc2c1CCCCC2 (stereo not drawn)	Cruzain noTriton 12.6µM
COc1ccccc1N1CCN(S(=O)(=O)c2ccccc2F)CC1	none
Cc1ccc(S(=O)(=O)Oc2ccccc2/C=N/NC(N)=S)cc1	Cruzain Triton 7.08µM, Cruzain noTriton inconclusive
COc1cccc(-c2nc(SCC(=O)NCC3CCCO3)c(-c3ccc(Cl)cc3)[nH]2)c1 (stereo not drawn)	none
Cn1cccc1C(=O)N1CCC2(CC1)CCN(c1ccccn1)CC2	none
CCOC(=O)c1ccc(NS(=O)(=O)c2ccc3[nH]c4c(c3c2)CCCCC4)cc1	Cruzain noTriton inconclusive
O=C(CSc1oc(-c2ccccc2)nc1S(=O)(=O)c1ccc(Br)cc1)c1ccccc1	Cruzain noTriton 12.6µM
CSCC[C@H](NC(=O)CC(C)(C)C)c1nc2ccccc2[nH]1	none
COc1ccc(-c2c(C)cc3oc(=O)cc(-c4ccccc4)c3c2C)cc1	Cruzain noTriton 31.6µM
